Screening results as filed in PubChem.
The list is not random: actives were taken first. Their share in the collection is about 3%.
MITF TRPM1 inh: inhibitors of MITF-dependent TRPM1 promoter reporter, primary screen, cell-based, SK-MEL-5, single point, luciferase; SK-MEL-5 TRPM1 promoter luciferase, 24 h; inhibition, % at 12.5 µM; hit rate 0.83% among 330,000;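 active means mean inhibition across replicates of 60% or more, whatever share of single replicates reaches that level; inconclusive means some that reach 60%, reason not given; inactive means mean inhibition across replicates below 60%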
Peg3 promoter: Peg3 promoter-driven luciferase inhibitors, primary screen, cell-based, HeLa, luciferase luminescence | HeLa PEG-Prom luciferase reporter, overnight | inhibition, % at 20 µM | hit rate 1.7% among 360,000;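 active means inhibition of at least 50% at 20 µM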
EWS-Fli inh: EWS/Fli-driven NR0B1 reporter inhibitors, primary screen, A673 cells, NR0B1 luciferase, luminescence, MLPCN library | viability-normalised | inhibition, % at 12.6 µM | hit rate 0.67% among 350,000 | AID 651661, 2012;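 active means mean inhibition of at least 50% after viability correction, with every replicate also passing that limit; inconclusive means mean reaches 50% but only one of two replicates passes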;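 further: firefly luciferase signal divided by Alamar Blue viability fluorescence both relative to DMSO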
Shn3 3UTR inh: reduction of Shn3 3'UTR firefly luciferase signal, primary screen, Schnurri-3 inhibitor project, cell-based, Clone20 osteoblasts, set 2; AID 588674, 2011; hit rate 0.52% among 360,000; inhibition, % at 12.5 µM; Clone20 osteoblast Shn3 3'UTR firefly luciferase, 24 h;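 active means mean inhibition of at least 75% with every replicate also reaching 75%; inconclusive means mean inhibition at least 75% but some replicate below; inactive means mean inhibition below 75%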;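 further: 0% = median of neutral control wells and 100% = pilot-screen positive control compound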
PAX8 reporter: inhibitors of PAX8-driven TPO luciferase reporter, primary screen, RMG-I cells, single concentration | SteadyGlo, 24 h | inhibition, % at 12.6 µM | hit rate 1.2% among 360,000;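 active means mean replicate inhibition at least 60% with every replicate also reaching 60%; inconclusive means only one of the two criteria is met; inactive means mean below 60% and not all replicates reaching 60%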;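 further: luciferase light reporting Pax8 driven TPO promoter activity; plate controls were median of neutral control wells for no effect and mitoxantrone controls for full effect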
ABHD5-PLIN5 inh: ABHD5-PLIN5 interaction inhibitors, primary screen, cell lysate, split luciferase complementation, luminescence; Perilipin-5 (Homo sapiens) + 1-acylglycerol-3-phosphate O-acyltransferase ABHD5 (Homo …; Split G. princeps luciferase complementation, 4 h; inhibition, % at 4 µM; hit rate 0.78% among 360,000; AID 602281, 2012;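 active means inhibition above the mean inhibition across every tested compound plus 3 SD, cut at about 22% in these data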;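 further: 0% = DMSO only wells and the 100% control is not disclosed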
Target sequence (Q00G26 whole entry, looked up): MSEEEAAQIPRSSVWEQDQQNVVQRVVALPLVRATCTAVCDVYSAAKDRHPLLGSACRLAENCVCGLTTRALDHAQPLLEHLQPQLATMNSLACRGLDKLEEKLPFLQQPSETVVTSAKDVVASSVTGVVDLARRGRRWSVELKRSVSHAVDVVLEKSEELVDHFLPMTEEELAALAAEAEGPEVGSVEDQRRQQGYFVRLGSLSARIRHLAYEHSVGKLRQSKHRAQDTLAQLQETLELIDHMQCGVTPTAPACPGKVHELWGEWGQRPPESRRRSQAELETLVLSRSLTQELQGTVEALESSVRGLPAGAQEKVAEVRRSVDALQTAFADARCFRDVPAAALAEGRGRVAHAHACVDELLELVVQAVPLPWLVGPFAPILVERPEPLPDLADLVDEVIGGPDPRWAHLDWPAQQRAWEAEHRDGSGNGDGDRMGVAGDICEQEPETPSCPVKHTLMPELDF
Target sequence (Q8WTS1 whole entry, looked up): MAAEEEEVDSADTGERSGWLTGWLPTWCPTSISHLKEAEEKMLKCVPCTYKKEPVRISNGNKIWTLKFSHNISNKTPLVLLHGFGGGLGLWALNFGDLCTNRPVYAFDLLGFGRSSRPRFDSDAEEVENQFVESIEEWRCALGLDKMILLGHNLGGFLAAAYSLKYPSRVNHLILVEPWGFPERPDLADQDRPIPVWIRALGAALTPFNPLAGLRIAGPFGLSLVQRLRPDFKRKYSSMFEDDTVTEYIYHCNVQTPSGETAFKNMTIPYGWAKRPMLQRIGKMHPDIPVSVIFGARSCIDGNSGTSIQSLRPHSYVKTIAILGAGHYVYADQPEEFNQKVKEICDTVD
* marks the source's active call; other numbers are inactive results; ? = inconclusive; nt = not tested or not shown.

SMILES	MITF TRPM1 inh	Peg3 promoter	EWS-Fli inh	Shn3 3UTR inh	PAX8 reporter	ABHD5-PLIN5 inh
O=C(Cc1ccccn1)N1CCCCN2[C@@H](CO)[C@@H](c3ccc(Br)cc3)[C@@H]2C1	nt	nt	-2	nt	-9	nt
CC=Cc1ccc2n(c1=O)C[C@H]1[C@H](CO)[C@@H](C(=O)N(C)C)N[C@@H]21 (mixture of isomers)	nt	nt	-6	nt	-2	nt
O=C(O)[C@H]1[C@H](CO)[C@H]2Cn3c(ccc(-c4ccc(F)cc4)c3=O)[C@@H]1N2CC1CCCC1	nt	nt	-3	nt	24	nt
COc1cccc(-c2ccc([C@H]3[C@H](CO)N4CCCCN(C(=O)Cc5ccncc5)C[C@@H]34)cc2)c1	nt	nt	nt	nt	-19	nt
COc1cc(C2c3cc4c(c(O)c3CC3COC(=O)C32)OCO4)cc(OC)c1OC (stereo not given)	41	-19	44	-1	88*	-4
CC1=CC2OC3CC4OC(=O)C=CC=CC(=O)OCCC(C)C(O)C(=O)OCC2(CC1)C4(C)C31CO1 (stereo not given)	104*	97*	19	98*	102*	-1
CCN(CC)C(=O)c1ccc(NC(=O)c2cccc(C(F)(F)F)c2)cc1	-15	-29	-7	20	-8	3
CC1CCOC(=O)C=CC=CC(=O)OC2CC3OC4C5OC5(C)C(O)CC4(COC(=O)C1O)C2(C)C31CO1 (stereo not given)	80*	99*	22	97*	104*	1
CC(=O)OC1CC2OC3C=C(C)CCC3(C)C1(C)C21CO1 (stereo not given)	nt	108*	43	98*	nt	-7
CCCCCCC(C)(C)c1ccc([C@@H]2C[C@H](O)CC[C@H]2CCCO)c(O)c1	9	83*	-12	-10	-11	0
O=[N+]([O-])c1ccc(Cl)c([N+](=O)[O-])c1	43	58*	45	-7	19	14
COC(=O)[C@@H]1[C@@H](CO)[C@@H]2Cn3c(cccc3=O)[C@H]1N2CCc1ccccc1	nt	nt	3	nt	nt	nt
CN1C(=O)/C(=C\c2ccc(N3CCCCCC3)cc2)C(=O)NC1=S	8	78*	-10	-17	-8	5
COc1cc2c(ccc3c4cc(OC)c(OC)cc4c[n+](C)c23)cc1O	-9	1	32	10	75*	15
CCN(CC)c1ccc(N=Cc2c(O)n(CCc3ccc(OC)c(OC)c3)c(=O)[nH]c2=O)cc1	29	69*	nt	8	-23	2
CCCCn1c(=O)c(C(=O)Nc2ccccc2S(N)(=O)=O)c(O)c2ccccc21	-12	-4	nt	-35	nt	6
O=C(NC(=C(Cl)Cl)P(=O)(c1ccccc1)c1ccccc1)c1ccccc1	12	2	2	8	108*	0
O=C(Cc1ccncc1)N1CCCCN2[C@H](C1)[C@H](c1ccc(C#CC3(O)CCCC3)cc1)[C@@H]2CO	nt	nt	nt	nt	-10	nt
COC(=O)C1=C(c2ccc(F)cc2OCc2ccccc2)C[C@@H]2CC[C@H]1N2C(=O)NC1Cc2ccccc2C1	17	21	10	87*	89*	-1
C[C@@H]1CN([C@@H](C)CO)C(=O)c2c(c3ccccc3n2C)-c2ccccc2CO[C@H]1CN(C)C(=O)Oc1ccccc1	nt	nt	4	nt	4	nt
Cc1cccc(-c2nc3ccc(C(=O)N4CCC5(CC4)OCCO5)cc3nc2-c2cccc(C)c2)c1	-8	56*	nt	7	-6	14
COC(=O)[C@H]1[C@H](CO)[C@H]2Cn3c(ccc(-c4ccccc4)c3=O)[C@@H]1N2C(=O)c1ccccc1F	nt	nt	0	nt	nt	nt
O=C(Cc1ccccn1)N1CCCCN2[C@H](CO)[C@H](c3ccc(C#Cc4ccccc4)cc3)[C@H]2C1	nt	nt	4	nt	4	nt
NC(N)=N/N=C/c1ccc(N(c2ccccc2)c2ccccc2)cc1	102*	105*	58*	95*	81*	-16
COC(=O)[C@H]1[C@H](CO)[C@H]2Cn3c(ccc(-c4ccc(F)cc4)c3=O)[C@@H]1N2Cc1ccccc1	nt	nt	-7	nt	-2	nt
SMILES	MITF TRPM1 inh	Peg3 promoter	EWS-Fli inh	Shn3 3UTR inh	PAX8 reporter	ABHD5-PLIN5 inh
CC1=C2C[C@H]3[C@@H](CC=C4C[C@@H](O)CC[C@@]43C)[C@@H]2CC[C@]12O[C@@H]1C[C@H](C)CN[C@@H]1C2C (stereo not given in full)	nt	nt	5	nt	2	nt
COc1cccc(-c2ccc([C@@H]3[C@H](CO)N4CCCCN(C(=O)Cc5ccncc5)C[C@@H]34)cc2)c1	nt	nt	nt	nt	-2	nt
C[C@]12CCC3[C@@H](CC[C@@H]4C[C@H](O)CC[C@]34C)[C@@H]1CCC2=O (stereo not given in full)	6	9	-7	-8	-7	4
O=c1[nH]c2ccccc2n1C1CCN(C(c2cc3ccccc3o2)c2nnnn2-c2ccc3c(c2)OCCO3)CC1 (stereo not given)	nt	98*	26	36	103*	3
COc1ccc(Oc2cc(NC(=O)c3nn(C)cc3[N+](=O)[O-])cc([N+](=O)[O-])c2)cc1	81*	104*	28	?	nt	5
CN1C(=O)/C(=C/c2ccc(Cl)s2)C(=O)NC1=S	-1	55*	39	3	13	-6
Cc1cccc(N2C(=O)NC(=O)/C(=C\c3cccn3-c3ccc(Cl)cc3)C2=O)c1	?	104*	nt	40	nt	30*
CCC1CN2CCc3cc(OC)c(OC)cc3C2CC1CC1NCCc2c1[nH]c1ccc(O)cc21 (stereo not given)	97*	99*	29	92*	101*	-4
COC(=O)[C@H]1[C@H](CO)[C@H]2Cn3c(ccc(C4=CCCCC4)c3=O)[C@@H]1N2CC1CCCCC1	nt	nt	26	nt	nt	nt
Cn1c(O)c(C=Nc2ccc(F)cc2)c(=O)[nH]c1=O	9	74*	5	-1	-4	0
C[C@]12CC[C@@H](O)C[C@@H]1CC[C@@H]1[C@@H]2CC[C@]2(C)C(=O)[C@H](O)C[C@@H]12	nt	-2	nt	9	nt	0
CC(O)C1C=CC=CC(=O)OC2CC3OC4C5OC5(C)C(O)CC4(COC(=O)C(O)C(C)CCO1)C2(C)C31CO1 (stereo not given)	79*	105*	29	96*	113*	8
COc1ccc(OC)c(-n2c(O)c(/C=C3\C=Nc4ccccc43)c(=O)[nH]c2=O)c1	17	1	15	-28	-9	22
C=CCn1cc(C=C2C(=O)NC(=O)NC2=O)c2ccccc21	9	8	1	-32	0	16
